We go through 13 molecules from PubChem BioAssay (NCATS).

Records with an inconclusive call do not appear. The source made the active and inactive calls. Unless noted, the call rests on the fitted dose curve.

The nature of experiment [1]: qHTS for Inhibitors of the Functional Ribonucleoprotein Complex (vRNP) of Lassa (LASV) Arenavirus: LASV Primary Screen - GLuc reporter signal (AID 1347082; calls by dose curve; tested in HEK293 reporter line; further: nearly all actives have a fitted effect of over 60% in size).
Experiment [2] can be described thus: qHTS for Inhibitors of the Functional Ribonucleoprotein Complex (vRNP) of Lassa (LASV) Arenavirus: Viability assay - alamar blue signal for LASV Primary Screen (AID 1347083; calls by dose curve; tested in HEK293 reporter line; further: nearly all actives have a fitted effect of over 80% in size).
A short description of experiment [3]: qHTS for Inhibitors of the Functional Ribonucleoprotein Complex (vRNP) of Lymphocytic Choriomeningitis Arenaviruses (LCMV): Viability assay - alamar blue signal for LCMV Primary Screen (AID 1347085; calls by dose curve; tested in HEK293 reporter line; further: nearly all actives have a fitted effect of over 80% in size).
Experiment [4] deals with Nucleoprotein (Lymphocytic choriomeningitis virus (strain Armstrong)) (UniProt P09992). As to the kind of experiment: qHTS for Inhibitors of the Functional Ribonucleoprotein Complex (vRNP) of Lymphocytic Choriomeningitis Arenaviruses (LCMV): LCMV Primary Screen - GLuc reporter signal (AID 1347086). Further: nearly all actives have a fitted effect of over 70% in size.
Sequence of Nucleoprotein (Lymphocytic choriomeningitis virus (strain Armstrong)) (P09992 whole entry, looked up): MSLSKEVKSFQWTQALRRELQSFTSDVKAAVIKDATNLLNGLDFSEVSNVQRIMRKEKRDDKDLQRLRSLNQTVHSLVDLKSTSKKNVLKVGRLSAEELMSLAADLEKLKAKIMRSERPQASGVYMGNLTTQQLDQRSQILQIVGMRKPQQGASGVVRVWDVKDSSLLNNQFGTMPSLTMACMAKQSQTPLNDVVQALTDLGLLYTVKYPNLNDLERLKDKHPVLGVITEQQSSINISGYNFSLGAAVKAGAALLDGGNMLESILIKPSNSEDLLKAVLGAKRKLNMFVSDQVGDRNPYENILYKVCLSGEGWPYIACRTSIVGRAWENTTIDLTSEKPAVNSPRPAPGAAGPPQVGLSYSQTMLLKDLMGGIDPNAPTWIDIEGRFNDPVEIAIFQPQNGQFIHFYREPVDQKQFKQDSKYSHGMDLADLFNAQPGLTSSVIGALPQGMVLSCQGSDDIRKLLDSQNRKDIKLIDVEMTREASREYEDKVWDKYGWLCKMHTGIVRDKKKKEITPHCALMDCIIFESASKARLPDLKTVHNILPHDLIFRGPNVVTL
Potency means the concentration at half of the fitted maximal effect.

Turning to `CC(=O)OC[C@H]1O[C@@H](OC(C)=O)[C@H](OC(C)=O)[C@@H]1OC(C)=O`, the Potency entry in experiment [1], in experiment [2], in experiment [3] and in experiment [4] was “inactive” throughout.
With `CCOC(=O)c1ccc(O)c(O)c1`, the Potency entry in experiment [1], in experiment [2], in experiment [3] and in experiment [4] was “inactive” throughout.
As for `CC1COc2c(N3CCN(C)CC3)c(F)cc3c(=O)c(C(=O)O)cn1c23` (configuration not stated), the Potency result in experiment [1], in experiment [2], in experiment [3] and in experiment [4] was “inactive” throughout.
On to `COC(=O)[C@@H]1[C@H]2C[C@H]3c4[nH]c5ccccc5c4CCN3C[C@@H]2CC[C@@H]1O`, for which the Potency entry in experiment [1], in experiment [2], in experiment [3] and in experiment [4] was “inactive” in each case.
Regarding `COc1ccc2cc([C@H](C)C(=O)O)ccc2c1`, the Potency entry in experiment [1], in experiment [2], in experiment [3] and in experiment [4] was “inactive” each time.
`Cc1coc2ccccc2c1=O`: the Potency entry in experiment [1], in experiment [2], in experiment [3] and in experiment [4] was “inactive” throughout.
As to `CCC1(C)CC(=O)NC1=O` (configuration not stated), the Potency result in experiment [1], in experiment [2], in experiment [3] and in experiment [4] was “inactive” each time.
Regarding `C#CCC(Cc1cnc2nc(N)nc(N)c2n1)c1ccc(C(=O)N[C@@H](CCC(=O)O)C(=O)O)cc1` (some centres not stated), the Potency is 544 nM (active) in experiment [1], 273 nM (active) in experiment [2], 217 nM (active) in experiment [3] and 306 nM (active) in experiment [4].
On the same counts, the results for `COc1cc(C(=O)N2CCOCC2)cc(OC)c1OC` are “inactive”, “inactive”, “inactive” and “inactive”.
Take `NC(=O)NS(=O)(=O)c1ccc(Cl)cc1`: the Potency result in experiment [1], in experiment [2], in experiment [3] and in experiment [4] was “inactive” throughout.
Turning to `O=C(O)c1ccccc1OP(=O)(O)O`, the Potency result in experiment [1], in experiment [2], in experiment [3] and in experiment [4] was “inactive” throughout.
Consider `CCN(CC)S(=O)(=O)c1ccc(C(=O)O)cc1`, for which the Potency result in experiment [1], in experiment [2], in experiment [3] and in experiment [4] was “inactive” in each case.
Regarding `Cn1c(=O)c2c(ncn2CCO)n(C)c1=O`, the Potency result in experiment [1], in experiment [2], in experiment [3] and in experiment [4] was “inactive” in each case.
